High-throughput results as filed in PubChem.
This is one part of a sample in which hits are shown more often than they occur.
Tgondii IFNg: T. gondii growth inhibition with IFN-gamma, primary screen, cell-based; Toxoplasma gondii growth in IFN-gamma-treated host cells; active compounds read low; activity change, negative = inhibition, % (concentration not given with the values); 69,000 tested, 3.8% active; AID 1259416, 2018; in the data active = activity change below about -70%, passing the limit was not always enough;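 also: host cells are HeLa cells infected with Toxoplasma gondii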
Of the large screens only hits and unclear results are named; the others gave an inactive call; ! = a repeat was not active.

O=C(Nc1cccc(F)c1)c1ccnn1-c1ccc2ccccn12	none
Cc1ccccc1-n1[nH]c(C)c(CC(=O)Nc2ccc3c(c2)NC(=O)C(C)O3)c1=O (configuration not stated)	none
Clc1ccc(-c2nc(N3CCOCC3)ncc2-c2ncc[nH]2)cc1	none
CNCCC=C1c2ccccc2C=Cc2ccccc21	none
COc1cccc(CNc2nc(-c3ccc(Cl)cc3)nc3ccccc23)c1	none
COc1cccc2c1OCC(C(=O)NC1CCC(n3cnnc3)CC1)C2 (configuration not stated)	none
CCCC(=O)N1CCc2cc(-c3nc(NC(=O)c4cccnc4)sc3C)ccc21	none
CC1=CCC=CC1C(=O)Nc1ccc2c(c1)CCC(=O)N2C (configuration not stated)	none
COc1cc2c(=O)c(-c3ccc(O)cc3)coc2cc1O	none
Cc1nnsc1-c1noc(CS(=O)(=O)c2ccc(Cl)cc2)n1	none
COCCCNC(=O)c1cc(-c2cnc(N(C)C)nc2)cn1CC1CC1	none
CN(CCCc1cnn(C)c1)c1nc(-c2cccnc2)nc2c1cnn2C	none
O=C1CC(c2ccccc2)=NN1c1nc(-c2ccccc2)cc(-c2ccccc2)n1	none
CC(C)c1ccc(NC(=O)C2CC(=O)N(CCc3c[nH]c4ccc(Cl)cc34)C2)cc1 (configuration not stated)	none
COCC1CN(S(=O)(=O)Cc2ccccc2)Cc2c1cnn2C (configuration not stated)	none
O=C(NCCc1csc(-c2ccc(Cl)cc2)n1)c1ccc(F)cc1	none
COc1cccc(-n2c(=O)c(C(=O)NCc3ccc(F)cc3F)c(O)c3cccnc32)c1	none
COc1ccc(CNC(=O)C2CCCN(Cc3nc(-c4cccc(C)c4)oc3C)C2)cc1 (configuration not stated)	Tgondii IFNg -82.6
Cc1ccc(-c2nnc(-c3nc(NCc4ccco4)c4ccccc4n3)o2)cc1	none
CC(C(=O)N1CCC(C(O)(c2ccccc2)c2ccccc2)CC1)n1ccnc1 (configuration not stated)	none
C[C@@H]1CCCCO[C@H](CN(C)S(=O)(=O)c2ccccc2)[C@@H](C)CN([C@H](C)CO)C(=O)c2cc(NC(=O)Nc3ccc4c(c3)OCO4)ccc2O1	none
Cc1cc(N2Cc3cnn(CCO)c3C2)c2cc3c(cc2n1)OCO3	none
Cc1ccccc1NC(=O)NCC(c1cccnc1)c1cn(C)c2ccccc12 (configuration not stated)	none
CC(C)C[C@H](NC(=O)CNC(=O)c1cc(Cl)ccc1Cl)B(O)O	Tgondii IFNg -79
O=C(NCCc1csc(-c2ccc(Cl)cc2)n1)c1ccccc1	none
COc1ccc(-c2nc(N3CCN(c4ccc(C)cc4C)CC3)c3ccccc3n2)cc1	none
C[C@H](CO)N1C[C@H](C)[C@@H](CN(C)S(=O)(=O)c2ccccc2F)Oc2ncc(/C=C/c3ccccc3)cc2C1=O	none
CCCC(=O)N1CCc2c([nH]c3ccccc23)C1c1ccc(C)cc1 (configuration not stated)	none
COCc1cc(C(=O)N2CCC3(CCN(C)CC3)C2)ccc1OC	none
COc1ccc(C(=O)Nc2ccc(-c3nc(Cn4nc(C)cc4C)c(C)o3)cc2)cc1	Tgondii IFNg -92
COc1cc(OC)c(NC(=O)NCC(c2cccnc2)c2c[nH]c3ccccc23)cc1Cl (configuration not stated)	none
CC[C@@H](C(=O)O)C1CC[C@H](C)C([C@@H](C)[C@H](O)[C@H](C)C(=O)[C@H](CC)C2O[C@]3(C=C[C@@H](O)[C@]4(CC[C@@](C)(C5CC[C@](O)(CC)[C@H](C)O5)O4)O3)[C@H](C)C[C@@H]2C)O1 (some centres not stated)	Tgondii IFNg -78.8!
O=C(NCc1ccccc1)c1c(O)c2cccnc2n(-c2ccccc2)c1=O	none
O=C(Cn1ncc2c(N3CCCCC3)ncnc21)NCc1ccc(F)cc1Cl	none
CCOc1ccc(N(Cc2nc(-c3ccc(C)cc3)oc2C)S(=O)(=O)c2ccccc2)cc1	none
O=C(C[C@H]1C[C@@H]2CN(Cc3ccccc3)C[C@H]2O1)N1CCCCO1	none
CCOc1ccc(C(=O)C(C)=O)c(OCC)c1	none
O=C(CC(Sc1ccc(Cl)cc1)c1ccc(Cl)cc1)c1ccccc1 (configuration not stated)	Tgondii IFNg -112
O=C(Nc1ccc(OC(F)(F)F)cc1)OCc1ccc(C#Cc2ccccc2)s1	Tgondii IFNg -83
COCCN1CCCC(O)(CN(C)Cc2cnccn2)C1=O (configuration not stated)	none
CC1=C(C(=O)NCCCOC(C)C)C2(CCN(S(C)(=O)=O)CC2)OC1=O	none
COc1ccc(-c2nc(Cn3ccn4nc(-c5ccc(F)cc5)cc4c3=O)c(C)o2)cc1	none
CC(C)CC(NC(=O)c1cccc(Cl)c1)C(=O)O (configuration not stated)	none
COc1ccc2oc(=O)cc(CN(Cc3cccs3)C3CCCCC3)c2c1	none
COCC(=O)N1CCCC1c1nnn2cc(Nc3ccccc3)ccc12 (configuration not stated)	none
CCOc1ccc(C(=O)NCCc2sc(-c3cccc(C)c3)nc2C)cc1	none
Cc1nc(-c2cc(S(=O)(=O)N3CCC(C)CC3)c(C)s2)sc1C	none
O=C(NCCc1csc(-c2ccc(Cl)cc2)n1)c1cccs1	Tgondii IFNg -79.2
CC(=O)Nc1ccc(-c2c(-c3ccccc3)ncn2Cc2ccco2)cc1	none
OCC1CCN(Cc2cc3n(n2)CCCNC3)CC1	none
Cc1nn(CCC#N)c(C)c1Cc1c(Cl)cccc1Cl	Tgondii IFNg -111
N#CCN1Cc2ccccc2C2(CCN(CC3CC3)CC2)C1	none
O=S(=O)(Nc1ccc(Oc2ncnc3cc(Cl)ccc23)nc1)c1cccs1	none
O=C(CCCC(=O)N1CCCC2(CCNCC2)CC1)c1ccccc1	none
COc1cc(NC(=O)Nc2ccc(-c3nc(-c4ccc(C)cc4C)co3)cc2)cc(OC)c1OC	none
COc1ccc(S(=O)(=O)Nc2ccc3c(c2)C(=O)N([C@H](C)CO)C[C@@H](C)[C@@H](CN(C)S(=O)(=O)c2ccc(Cl)cc2)OCCCC[C@@H](C)O3)cc1	Tgondii IFNg -110
CCN(CC)S(=O)(=O)c1ccc2[nH]c(=O)ccc2c1	none
COCc1nc(N2CCC(CCO)CC2)c2cnn(C)c2n1	none
COC(=O)c1sccc1S(=O)(=O)N1CCN(c2ncnc3c(C)csc23)CC1	Tgondii IFNg -85
CC(C)n1c(/C=C/[C@@H](O)C[C@@H](O)CC(=O)O)c(-c2ccc(F)cc2)c2ccccc21	Tgondii IFNg -78!
CC(=O)CCc1c(C)c2cccc(C)c2[nH]c1=O	none
O=C1C(Cl)=C(NCCN2CCOCC2)C(=O)c2ncccc21	Tgondii IFNg -80
Cc1cc(C)n(Cc2nc(-c3ccc(NC(=O)c4ccc(F)c(F)c4)cc3)oc2C)n1	none
CCCCN(CC)C(=O)c1ccc(-c2nc(CN3CCN(c4ccccc4)CC3)c(C)o2)cc1	none
CCNC(=O)/C=C/c1cccc(Br)c1	none
CC(C)(C)c1ccc(C(O)CCCN2CCC(C(O)(c3ccccc3)c3ccccc3)CC2)cc1 (configuration not stated)	Tgondii IFNg -91!
Cc1nc(CN2CCC3(CC2)CC(CC(=O)N(C)C)c2ccccc23)cs1 (configuration not stated)	none
CCc1nnc(CN2CCCN(Cc3ccc(F)cc3)C(C(C)C)C2)o1 (configuration not stated)	none
COc1ccc(-c2nc(CCNC(=O)c3cccs3)cs2)cc1OC	none
COc1ccc(C(=O)N2CCc3[nH]cnc3C23CCCCC3)cc1	none
CN1CCOCC12CCN(C(=O)Cc1ccsc1)CC2	none
CSc1nn(-c2c(Cl)cc(C(F)(F)F)cc2Cl)c(N)c1C#N	Tgondii IFNg -101
CS(=O)(=O)c1ccc(CN2C[C@@H]3[C@H](C2)[C@H]2CC[C@@H]3O2)cc1	none
CC(C)c1cc(C(C)C)c(S(=O)(=O)Nc2ccc(O)cc2)c(C(C)C)c1	Tgondii IFNg -75
CC(CNC(=O)c1cc(=O)c2ccccc2[nH]1)Oc1cccnc1 (configuration not stated)	none
CNCCCC1c2ccccc2C=Cc2ccccc21	Tgondii IFNg -81!
CN(C)C(=O)c1nn(C)c2c1CN(c1ncccn1)C2	none
CCOc1cc2c(cc1OCC)C(c1ccccc1)N(c1ccc(C(=O)O)cc1)C(=O)C2 (configuration not stated)	none
O=C(O)CCSc1nc2ccccc2s1	none
